Reference: PubChem BioAssay (EPA / NIEHS)
Activity calls are given as the source filed them. How the source made its calls: active means hit-call score of the fitted dose curve at least 0.9, where 1 is the maximum; inactive means score below 0.9.

How the values were obtained:
[1] = APR_HepG2_CellCycleArrest_24hr: Apredica 24-hour HepG2 Assay for Cell Cycle Arrest (AID 2282905); details: imaging, actives raise or lower the signal;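 further: cell cycle arrest scored as ratio of 2N to 4N nuclear DNA content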
Outline: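 Readout: Hoechst 33342 nuclear DNA content by high-content fluorescent imaging, six images/well, 20x. Human HepG2 liver cells, 24 hr compound exposure, 0.39–200 uM, final DMSO 0.5% v/v. Gain or loss fitted relative to DMSO baseline.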

[2] = APR_HepG2_NuclearSize_24hr: Apredica 24-hour HepG2 Assay for Nuclear Size (AID 2282907); details: high-content imaging, actives raise or lower the signal
Outline: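 Read-out: nuclear diameter from Hoechst 33342 (2 ug/mL) imaging of fixed HepG2 cells, 20x, six fields/well. Compounds ran at 0.39–200 uM for 24 hr, 0.5% DMSO final. Gain or loss was fitted bidirectionally relative to the DMSO baseline.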

[3] = APR_HepG2_CellLoss_24hr: Apredica 24-hour HepG2 Assay for Cell Loss (AID 2282908); details: high-content imaging;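 on AC50: fit in both directions so a hit may be cell loss or gain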
Outline: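 Read-out: Hoechst 33342-stained nuclei counted by automated fluorescence imaging after formaldehyde fixation and Triton permeabilization. Ten concentrations, 0.39 to 200 uM, duplicate wells, 0.5% DMSO final. Gain or loss of signal fitted relative to DMSO baseline.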

[4] = APR_HepG2_MicrotubuleCSK_24hr: Apredica 24-hour HepG2 Assay for Microtubule CSK Stabilty (AID 2282909); details: HepG2 microtubule cytoskeleton imaging, actives raise or lower the signal
Outline: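 Read-out: alpha-tubulin immunofluorescence intensity by automated high-content imaging of fixed HepG2 cells after 24 h compound treatment. Ten concentrations, 0.39 to 200 uM, in duplicate; DMSO 0.5% v/v. Taxol positive control; DMSO-normalized bidirectional curve fitting.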

[5] = APR_HepG2_MitoticArrest_24hr: Apredica 24-hour HepG2 Assay for Mitotic Arrest (AID 2282910); details: high-content imaging, actives raise or lower the signal
Outline: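 HepG2, 24 hr dosing, 0.39–200 uM, 0.5% DMSO final. Formaldehyde-fixed, Triton-permeabilised, anti-phospho-histone H3 plus Hoechst. ArrayScan imaging at 20x; bidirectional fit vs DMSO baseline.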

[6] = APR_HepG2_MitoMembPot_24hr: Apredica 24-hour HepG2 Assay for Mitochondrial Membrane Potential (AID 2282911); details: imaging, actives raise or lower the signal
Outline: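 HepG2 cells exposed 24 h to 0.39–200 uM compounds in duplicate, 0.5% v/v DMSO final. MitoTracker Red CMXRos 250 nM loaded 30 min before formaldehyde fixation; high-content imaging at 20x, bidirectional fit versus DMSO.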

[7] = APR_HepG2_MitoMass_24hr: Apredica 24-hour HepG2 Assay for Mitochondrial Mass (AID 2282912); details: high-content imaging, actives raise or lower the signal
Outline: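 HepG2, 24 hr dosing, 10 concentrations 0.39–200 uM in duplicate, DMSO 0.5% final. MitoTracker Red CMXRos 250 nM, 30 min pre-fix; 3.7% formaldehyde fix. Imaging-based fluorescence intensity; gain/loss fit vs DMSO baseline.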

[8] = APR_HepG2_p53Act_24hr: Apredica 24-hour HepG2 Assay for p53 Activation (AID 2282913); details: high-content imaging, actives raise or lower the signal;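 further: p53 protein immunofluorescence averaged per cell in HepG2 with Hoechst nuclei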
Outline: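 HepG2 cells exposed 24 h to compounds at 0.39–200 uM in duplicate, 0.5% v/v DMSO final; fixed, permeabilized, stained with anti-p53 antibody and Hoechst 33342; fluorescence imaging; bidirectional curve fit versus DMSO.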

[9] = APR_HepG2_CellCycleArrest_72hr: Apredica 72-hour HepG2 Assay for Cell Cycle Arrest (AID 2282914); details: high-content imaging, actives raise or lower the signal
Outline: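 HepG2 cells exposed 72 h in duplicate to 0.39–200 uM compound, 0.5% DMSO final. Formaldehyde-fixed, Hoechst 33342-stained nuclei imaged at 20x, six fields per well; DNA content per valid cell quantified by cell-cycle image analysis, bidirectional fit versus DMSO.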

[10] = APR_HepG2_CellLoss_72hr: Apredica 72-hour HepG2 Assay for Cell Loss (AID 2282915); details: high-content imaging
Outline: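 HepG2 cells exposed 72 h to compound at 0.39–200 uM (10 concentrations, duplicate) in 0.5% DMSO. Fixed with 3.7% formaldehyde and Hoechst 33342-stained. Imaged at 20x; nuclear count gives cell number, fitted bidirectionally versus DMSO.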

SMILES | outcome [1] | outcome [2] | outcome [3] | outcome [4] | outcome [5] | outcome [6] | outcome [7] | outcome [8] | outcome [9] | outcome [10] | AC50 [6] | AC50 [2] | AC50 [3] | AC50 [4] | AC50 [5] | AC50 [8] | AC50 [9] | AC50 [10] | AC50 [1] | AC50 [7]
COCC(C)OCC(C)OCC(C)O (stereo not given) | inactive | inactive | inactive | inactive | inactive | inactive | inactive | inactive | inactive | inactive |  |  |  |  |  |  |  |  |  | 
O=C1CCC(C2CCCCC2)CC1 | inactive | inactive | inactive | inactive | inactive |  | inactive | inactive | inactive | inactive | 19.8 µM (active) |  |  |  |  |  |  |  |  | 
C[C@]12CC[C@@H]3c4ccc(O)cc4CC[C@H]3[C@@H]1CC[C@H]2O | inactive |  |  |  |  |  | inactive |  |  |  | 16.8 µM (active) | 105 µM (active) | 68.1 µM (active) | 100 µM (active) | 97.1 µM (active) | 54.6 µM (active) | 173 µM (active) | 75.6 µM (active) |  | 
CCO[Si](CCCNC(N)=O)(OCC)OCC | inactive | inactive | inactive | inactive | inactive | inactive | inactive | inactive | inactive | inactive |  |  |  |  |  |  |  |  |  | 
O=c1c(-c2ccc(O)cc2)coc2cc(O)cc(O)c12 |  | inactive |  | inactive | inactive |  | inactive |  |  |  | 78.9 µM (active) |  | 32.6 µM (active) |  |  | 70.7 µM (active) | 47.4 µM (active) | 42.9 µM (active) | 43.1 µM (active) | 
Cc1cc2c(cc1C(F)(F)F)N(C(=O)Nc1ccc(Oc3cccnc3C)nc1)CC2 |  | inactive |  |  |  | inactive | inactive |  | inactive |  |  |  | 50.2 µM (active) | 43.6 µM (active) | 56.2 µM (active) | 45.7 µM (active) |  | 9.35 µM (active) | 2.58 µM (active) | 
O=C1c2ccccc2C(=O)N1CCc1noc(-c2ccc(CN3CCCCCC3)s2)n1 | inactive | inactive | inactive | inactive | inactive | inactive | inactive | inactive | inactive | inactive |  |  |  |  |  |  |  |  |  | 
CC(=O)N1CCN(c2ccc(OC[C@H]3CO[C@](Cn4ccnc4)(c4ccc(Cl)cc4Cl)O3)cc2)CC1 | inactive | inactive |  |  | inactive |  | inactive | inactive | inactive |  | 118 µM (active) |  | 28.6 µM (active) | 103 µM (active) |  |  |  | 23.5 µM (active) |  | 
Cc1ccc(C(C)C)cc1 | inactive | inactive | inactive | inactive | inactive | inactive | inactive | inactive | inactive | inactive |  |  |  |  |  |  |  |  |  | 
O=c1[nH]sc2ccccc12 | inactive | inactive |  |  |  | inactive |  |  |  |  |  |  | 29 µM (active) | 38.2 µM (active) | 13.5 µM (active) | 29.3 µM (active) | 21.4 µM (active) | 18.1 µM (active) |  | 15.7 µM (active)
CCCCCCCCCCCCO | inactive | inactive | inactive | inactive | inactive | inactive | inactive | inactive | inactive | inactive |  |  |  |  |  |  |  |  |  | 
O=C1O[C@H]([C@@H](O)CO)C(O)=C1O | inactive | inactive | inactive | inactive | inactive | inactive | inactive | inactive | inactive |  |  |  |  |  |  |  |  | 16.1 µM (active) |  | 
CC(C)(O)c1ccc(CNC(=O)c2cccnc2Oc2ccc3nonc3c2)cc1 | inactive | inactive | inactive | inactive | inactive | inactive | inactive | inactive | inactive | inactive |  |  |  |  |  |  |  |  |  | 
CN1C(=O)CC[C@H]1c1cccnc1 | inactive | inactive | inactive | inactive | inactive | inactive | inactive | inactive | inactive | inactive |  |  |  |  |  |  |  |  |  | 
O=C(Nc1ccc(Cl)cc1)Nc1ccc(Cl)c(Cl)c1 |  | inactive |  | inactive | inactive |  | inactive |  |  |  | 13.8 µM (active) |  | 4.01 µM (active) |  |  | 3.93 µM (active) | 16.6 µM (active) | 5.54 µM (active) | 7.09 µM (active) | 
CCOC(=O)O[C@H](C)OC(=O)c1ccc2c(c1)cc(C(=O)NC1CCN(C(C)C)CC1)n2Cc1cc(-c2ccc(Cl)s2)on1 |  | inactive |  |  |  |  |  |  | inactive |  | 44.4 µM (active) |  | 9.26 µM (active) | 25 µM (active) | 10.1 µM (active) | 94.5 µM (active) |  | 8.32 µM (active) | 94.5 µM (active) | 167 µM (active)
CCN(Cc1cccc(S(=O)(=O)O)c1)c1ccc(C(=C2C=CC(=[N+](CC)Cc3cccc(S(=O)(=O)O)c3)C=C2)c2ccccc2S(=O)(=O)[O-])cc1 | inactive | inactive | inactive | inactive | inactive | inactive | inactive | inactive | inactive | inactive |  |  |  |  |  |  |  |  |  | 
CCCCCc1ccc(N)cc1 | inactive | inactive | inactive | inactive | inactive | inactive | inactive | inactive | inactive | inactive |  |  |  |  |  |  |  |  |  | 
CCCCOC(=O)CC(CC(=O)OCCCC)(OC(C)=O)C(=O)OCCCC | inactive | inactive |  | inactive | inactive |  | inactive |  | inactive |  | 70.8 µM (active) |  | 27.7 µM (active) |  |  | 53.9 µM (active) |  | 42.5 µM (active) |  | 
